Drawing on PubChem BioAssay (EPA / NIEHS), this text covers outcome and AC50 for 6 molecules.

Molecules are shown by their SMILES. Activity calls are given as the source filed them. Rule for the calls: active = hit-call score of the fitted dose curve at least 0.9, where 1 is the maximum; inactive = score below 0.9.

The nature of assay [1]: ATG_E_Box_CIS: Attagene CIS-FACTORIAL HepG2 Assay for human Enhancer Box (E-box) (AID 2282936). The following applies: HepG2 E-box cis-reporter transcription, actives raise or lower the signal. An outline of the steps:
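Measured 24 h post-dosing in HepG2 cells transfected with multiple cis-regulated reporter units, signal being reporter mRNA induction detected by fluorescent RT-PCR with capillary electrophoresis; gain or loss fitted against DMSO.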

Assay [2] can be described thus: ATG_M_61_CIS: Attagene CIS-FACTORIAL HepG2 Assay for M61 Transcription Factor (Internal Marker) (AID 2282937). The following applies: HepG2 Attagene CIS-FACTORIAL M61 internal marker reporter; actives raise or lower the signal. An outline of the steps: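 Multiplexed reporter mRNA assay, HepG2 human hepatoma cells, 24 h treatment. Signal: FAM-labelled, HpaI-digested RT-PCR fragments by CE. Fit: bidirectional, baseline DMSO.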

A short description of assay [3]: ATG_EGR_CIS: Attagene CIS-FACTORIAL HepG2 Assay for human Early Growth Response 1 (EGR1) (AID 2282938). The following applies: HepG2 Attagene CIS-FACTORIAL EGR reporter mRNA; actives raise or lower the signal. The method in brief: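 Multiplexed cis-reporter system in human hepatoma HepG2 cells, transiently transfected. Cells are dosed for 24 h; reporter transcripts are amplified, fluorescently tagged and sized by capillary electrophoresis, with DMSO as negative control.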

Assay [4] is described as follows: ATG_Ets_CIS: Attagene CIS-FACTORIAL HepG2 Assay for human Erythroblast Transformation Specific (ETS) (AID 2282941). The following applies: HepG2 ETS cis-reporter transcription, actives raise or lower the signal. An outline of the steps:
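Endogenous transcription factor activity read as reporter mRNA via RT-PCR and capillary electrophoresis, with gain or loss fitted bidirectionally against DMSO. Human HepG2 liver cells, transiently transfected CIS reporter constructs, 24 h exposure.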

The target of assay [5] is Hepatocyte nuclear factor 3-beta (Homo sapiens) (UniProt Q9Y261). The assay can be described thus: ATG_FoxA2_CIS: Attagene CIS-FACTORIAL HepG2 Assay for human Forkhead box A2 (FOXA2) (AID 2282942). The following applies: HepG2 cis-reporter transcription factor activity, 24 h; actives raise or lower the signal. An outline of the steps: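 Multiplexed cis-element reporter assay in transiently transfected HepG2. Twenty-four hours post-dosing, RNA was reverse-transcribed, amplified, FAM-labelled, HpaI-digested and separated by CE. Activity gain or loss relative to DMSO.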
Hepatocyte nuclear factor 3-beta (Homo sapiens), sequence (Q9Y261 whole entry, looked up): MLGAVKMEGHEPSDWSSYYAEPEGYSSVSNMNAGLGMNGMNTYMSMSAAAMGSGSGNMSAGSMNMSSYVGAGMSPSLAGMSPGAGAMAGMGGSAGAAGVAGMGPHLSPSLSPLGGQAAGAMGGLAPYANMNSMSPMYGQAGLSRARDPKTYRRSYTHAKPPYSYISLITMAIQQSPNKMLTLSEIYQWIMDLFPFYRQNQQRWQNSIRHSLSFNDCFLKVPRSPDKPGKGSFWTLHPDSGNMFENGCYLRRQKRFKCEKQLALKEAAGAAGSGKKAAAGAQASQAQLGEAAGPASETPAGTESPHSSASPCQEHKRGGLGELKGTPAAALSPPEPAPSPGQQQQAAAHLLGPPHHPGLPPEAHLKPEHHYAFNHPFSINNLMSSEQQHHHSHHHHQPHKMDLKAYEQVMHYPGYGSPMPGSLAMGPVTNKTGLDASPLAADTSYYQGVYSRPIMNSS

A short description of assay [6]: ATG_FoxO_CIS: Attagene CIS-FACTORIAL HepG2 Assay for human Forkhead box O (FoxO) (AID 2282943). The conditions noted are these: HepG2 Attagene cis-reporter, FoxO element, mRNA; actives raise or lower the signal. The method in brief: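 HepG2 cells transiently transfected with cis-promoter-driven multiple reporter transcription units; 24 h after chemical dosing, reporter mRNA quantified by RT-PCR, fluorescent primer extension, HpaI digestion and capillary electrophoresis. Bidirectional fitting versus DMSO baseline.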

Assay [7] in a line: ATG_GATA_CIS: Attagene CIS-FACTORIAL HepG2 Assay for human GATA Binding Protein (AID 2282944). The following applies: HepG2 GATA cis-element reporter, Attagene multiplex mRNA; actives raise or lower the signal. The method in brief:
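Transfected cis-reporter HepG2 cells were treated with chemicals for 24 hours. Total RNA was then converted to cDNA, amplified with reporter-specific primers and analysed by fluorescent capillary electrophoresis, using DMSO-treated wells as baseline.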

Assay [8] can be described thus: ATG_GLI_CIS: Attagene CIS-FACTORIAL HepG2 Assay for human Zinc Finger Protein GLI1 (AID 2282945). The following applies: HepG2, Attagene cis-factorial reporter mRNA, GLI element; actives raise or lower the signal. An outline of the steps:
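HepG2 cells transiently transfected with cis-promoter multiplexed reporter units report endogenous transcription factor activity. After 24 h chemical exposure, reporter mRNA was quantified by RT-PCR, 6-FAM labelling, HpaI digestion and capillary electrophoresis, with bidirectional fitting against DMSO.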

A short description of assay [9]: ATG_GRE_CIS: Attagene CIS-FACTORIAL HepG2 Assay for human Glucocorticoid Response Elements (GRE) (AID 2282947). The following applies: HepG2 GRE cis-reporter, Attagene multiplex mRNA; actives raise or lower the signal. The method in brief:
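HepG2, transient cis-reporter transfection, 24 h. Reporter mRNA: RT-PCR then CE, fluorescence. Fit both directions vs DMSO.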

Assay [10] can be described thus: ATG_ISRE_CIS: Attagene CIS-FACTORIAL HepG2 Assay for human Interferon Regulatory Factor 1 (IRF1) binding to an Interferon-Stimulated Response Element (ISRE) (AID 2282948). The following applies: HepG2 ISRE cis-reporter (Attagene), mRNA transcription readout; actives raise or lower the signal. The method in brief: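 Endogenous transcription factor activity read as reporter transcript abundance via RT-PCR and capillary electrophoresis. HepG2 cells transiently transfected, 24 h chemical exposure. Gain or loss fitted against DMSO baseline.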

A short description of assay [11]: ATG_M_32_CIS: Attagene CIS-FACTORIAL HepG2 Assay for M32 Transcription Factor (Internal Marker) (AID 2282949).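 Note: background control marker of the multiplexed CIS panel rather than a real target.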 The following applies: HepG2 Attagene cis-factorial M32 reporter, mRNA; actives raise or lower the signal. An outline of the steps: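 Transient MRTU transfection of HepG2; 24 h compound treatment; TriZol RNA, oligo(dT) RT, reporter PCR, 6-FAM primer extension, HpaI cut, CE. Gain/loss of signal vs DMSO.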

Assay [12] in a line: ATG_M_06_CIS: Attagene CIS-FACTORIAL HepG2 Assay for M06 Transcription Factor (Internal Marker) (AID 2282950). The following applies: HepG2 Attagene CIS-FACTORIAL M06 internal marker reporter; actives raise or lower the signal. The method in brief:
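Cells (HepG2, transiently carrying cis-driven reporter units) receive chemical for 24 h before RNA isolation. Reporter cDNA is PCR-amplified, FAM-labelled by primer extension, HpaI-digested and sized on a capillary analyser.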

Assay [13] has as its target Hepatocyte nuclear factor 6 (Homo sapiens) (UniProt Q9UBC0). The assay can be described thus: ATG_HNF6_CIS: Attagene CIS-FACTORIAL HepG2 Assay for human Hepatocyte Nuclear Factor 6 (HNF6) (AID 2282952). The conditions noted are these: HepG2 Attagene cis-factorial HNF6 reporter transcription; actives raise or lower the signal. An outline of the steps:
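Readout: fluorescent reporter-transcript fragments resolved by capillary electrophoresis after RT-PCR, reflecting endogenous factor activity in transfected HepG2. Exposure 24 h. Gain or loss of signal fitted bidirectionally against DMSO.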

The target of assay [14] is Heat shock factor protein 1 (Homo sapiens) (UniProt Q00613). The assay can be described thus: ATG_HSE_CIS: Attagene CIS-FACTORIAL HepG2 Assay for human Heat Shock Transcription Factor 1 (HSE) (AID 2282953). The conditions noted are these: HepG2 HSE cis-reporter, Attagene RNA transcription; actives raise or lower the signal. The method in brief:
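Liver-derived HepG2 cells carry transiently introduced multiple reporter units governed by cis promoters. Reporter RNA measured 24 h post-dose through reverse transcription, PCR amplification, fluorescent labelling and capillary electrophoresis, normalised to DMSO.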

A short description of assay [15]: ATG_MRE_CIS: Attagene CIS-FACTORIAL HepG2 Assay for human Metal Responsive Element (MRE) (AID 2282954). The conditions noted are these: HepG2 MRE cis-reporter transcription, Attagene multiplex; actives raise or lower the signal. An outline of the steps: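 Readout: capillary electrophoresis of 6-FAM-labelled, HpaI-digested RT-PCR reporter products. System: HepG2 cells carrying transient multiplexed cis reporters, dosed 24 h. Analysis: bidirectional fit, DMSO baseline.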

The nature of assay [16]: ATG_PBREM_CIS: Attagene CIS-FACTORIAL HepG2 Assay for human Phenobarbital-responsive Enhancer Module (PBREM) (AID 2282955). The following applies: HepG2 PBREM cis-reporter, Attagene multiplexed transcription; actives raise or lower the signal. The method in brief: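 Multiplexed cis-reporter readout in human hepatoma HepG2 cells; PBREM-regulated transcript quantified after 24 h exposure by fluorescent RT-PCR fragment analysis. Signal changes up or down fitted relative to DMSO.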

Assay [17] in a line: ATG_M_19_CIS: Attagene CIS-FACTORIAL HepG2 Assay for M19 Transcription Factor (Internal Marker) (AID 2282939). The conditions noted are these: HepG2 Attagene CIS-FACTORIAL M19 internal marker reporter; actives raise or lower the signal. An outline of the steps:
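Chemical-treated HepG2 (24 h) with MRTU constructs; reporter transcripts detected by fluorescent RT-PCR fragment analysis on capillary electrophoresis. Internal background marker, DMSO as baseline.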

For assay [18], the target named is Hypoxia-inducible factor 1-alpha (Homo sapiens) (UniProt Q16665). The assay can be described thus: ATG_HIF1a_CIS: Attagene CIS-FACTORIAL HepG2 Assay for human Hypoxia Inducible Factor 1 (HIF1A) (AID 2282951). The conditions noted are these: HepG2 Attagene cis-factorial HIF1a reporter transcription; actives raise or lower the signal. The method in brief:
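Cis-element reporter constructs were transiently transfected into HepG2 cells, which were treated for 24 h; reporter RNA was reverse-transcribed, amplified, labelled and resolved by capillary electrophoresis.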

The nature of assay [19]: ATG_ERE_CIS: Attagene CIS-FACTORIAL HepG2 Assay for Estrogen Response Element (ERE) (AID 2282940). The conditions noted are these: HepG2 ERE cis-reporter, Attagene RNA transcript; actives raise or lower the signal. An outline of the steps: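 Human liver cells (HepG2) bearing transiently transfected, promoter-regulated reporter units were exposed 24 h. Reporter mRNA induction was detected by capillary electrophoresis of labelled RT-PCR products and fitted bidirectionally to DMSO.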

For assay [20], the target named is Bile acid receptor (Homo sapiens) (UniProt Q96RI1). The experiment in a line: ATG_IR1_CIS: Attagene CIS-FACTORIAL HepG2 Assay for human Nuclear Receptor Subfamily 1 Group H Member 4 (NR1H4), IR1 submotif (AID 2282946). The following applies: IR1 reporter transcription, actives raise or lower the signal. The method in brief: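 Readout: reporter transcript levels by RT-PCR with fluorescent capillary electrophoresis, from HepG2 cells transiently transfected with multiplexed cis-regulated reporters and dosed 24 h. Gain- or loss-of-signal fitted versus DMSO negative control.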
Bile acid receptor (Homo sapiens), sequence (Q96RI1 whole entry, looked up): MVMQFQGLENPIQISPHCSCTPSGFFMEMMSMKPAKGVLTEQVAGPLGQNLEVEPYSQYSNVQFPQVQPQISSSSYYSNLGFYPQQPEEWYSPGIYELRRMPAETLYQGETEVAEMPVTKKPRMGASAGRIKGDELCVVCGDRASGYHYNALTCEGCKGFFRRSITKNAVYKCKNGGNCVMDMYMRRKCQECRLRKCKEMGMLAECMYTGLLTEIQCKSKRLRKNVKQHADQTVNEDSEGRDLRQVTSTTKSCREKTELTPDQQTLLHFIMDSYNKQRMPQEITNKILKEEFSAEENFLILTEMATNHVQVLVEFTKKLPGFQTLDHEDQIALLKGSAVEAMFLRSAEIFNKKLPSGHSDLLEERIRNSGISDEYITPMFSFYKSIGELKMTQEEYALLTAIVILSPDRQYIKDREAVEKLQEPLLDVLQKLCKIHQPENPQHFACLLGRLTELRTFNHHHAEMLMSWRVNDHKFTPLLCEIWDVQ

As usually defined, the AC50 is the concentration giving half of the maximal activity seen.

Hepatocyte nuclear factor 6 (Homo sapiens), sequence (Q9UBC0 whole entry, looked up, the tested form may be a part): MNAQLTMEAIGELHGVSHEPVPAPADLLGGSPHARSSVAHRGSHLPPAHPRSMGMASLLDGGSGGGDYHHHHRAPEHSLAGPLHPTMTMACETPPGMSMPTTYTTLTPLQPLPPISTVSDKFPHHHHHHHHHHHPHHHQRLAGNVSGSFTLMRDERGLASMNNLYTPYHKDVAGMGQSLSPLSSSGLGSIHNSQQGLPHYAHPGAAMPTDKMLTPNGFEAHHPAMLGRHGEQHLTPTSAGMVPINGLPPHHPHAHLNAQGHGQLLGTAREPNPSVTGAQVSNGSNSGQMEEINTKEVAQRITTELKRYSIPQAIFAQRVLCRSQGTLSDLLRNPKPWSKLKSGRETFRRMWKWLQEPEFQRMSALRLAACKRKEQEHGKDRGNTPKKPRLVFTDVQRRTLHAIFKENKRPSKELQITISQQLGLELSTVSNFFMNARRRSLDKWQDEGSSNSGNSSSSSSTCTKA
Hypoxia-inducible factor 1-alpha (Homo sapiens), sequence (Q16665 whole entry, looked up): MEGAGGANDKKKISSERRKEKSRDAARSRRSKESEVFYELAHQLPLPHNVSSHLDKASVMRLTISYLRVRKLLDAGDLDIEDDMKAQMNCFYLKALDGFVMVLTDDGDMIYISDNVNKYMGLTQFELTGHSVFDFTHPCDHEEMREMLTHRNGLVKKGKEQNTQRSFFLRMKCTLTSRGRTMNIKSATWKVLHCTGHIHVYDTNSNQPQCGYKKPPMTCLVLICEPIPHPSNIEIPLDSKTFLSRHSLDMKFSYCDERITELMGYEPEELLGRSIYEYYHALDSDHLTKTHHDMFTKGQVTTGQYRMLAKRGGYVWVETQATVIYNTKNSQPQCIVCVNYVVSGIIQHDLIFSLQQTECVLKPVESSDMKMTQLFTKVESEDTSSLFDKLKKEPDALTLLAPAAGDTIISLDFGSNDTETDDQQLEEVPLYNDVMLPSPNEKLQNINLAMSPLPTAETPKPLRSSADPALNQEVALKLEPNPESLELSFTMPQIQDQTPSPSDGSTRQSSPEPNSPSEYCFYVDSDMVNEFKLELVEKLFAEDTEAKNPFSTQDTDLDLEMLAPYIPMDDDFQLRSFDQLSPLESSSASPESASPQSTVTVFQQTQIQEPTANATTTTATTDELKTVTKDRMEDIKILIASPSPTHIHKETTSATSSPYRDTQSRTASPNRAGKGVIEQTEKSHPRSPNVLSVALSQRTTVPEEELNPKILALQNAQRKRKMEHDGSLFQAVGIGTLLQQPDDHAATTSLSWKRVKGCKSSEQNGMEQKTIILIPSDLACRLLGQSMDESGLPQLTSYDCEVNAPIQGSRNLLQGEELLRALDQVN
Heat shock factor protein 1 (Homo sapiens), sequence (Q00613 whole entry, looked up): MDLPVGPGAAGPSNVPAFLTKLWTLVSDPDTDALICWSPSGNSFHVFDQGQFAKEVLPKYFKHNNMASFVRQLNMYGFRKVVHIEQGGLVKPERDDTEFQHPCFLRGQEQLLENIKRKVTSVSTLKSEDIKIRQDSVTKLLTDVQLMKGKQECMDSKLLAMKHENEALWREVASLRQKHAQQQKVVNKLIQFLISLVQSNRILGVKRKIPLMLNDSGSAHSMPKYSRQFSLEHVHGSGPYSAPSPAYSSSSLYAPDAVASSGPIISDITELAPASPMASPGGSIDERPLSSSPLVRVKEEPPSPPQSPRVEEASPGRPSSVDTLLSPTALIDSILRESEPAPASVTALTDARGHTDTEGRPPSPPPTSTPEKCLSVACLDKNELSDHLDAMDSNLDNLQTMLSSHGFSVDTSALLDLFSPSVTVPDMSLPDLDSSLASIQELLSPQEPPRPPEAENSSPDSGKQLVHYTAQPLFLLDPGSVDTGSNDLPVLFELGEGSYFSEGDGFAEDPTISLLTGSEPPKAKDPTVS

For the molecule `CC1(C)[C@H]2CC[C@]1(C)[C@H](O)C2`, the outcome in assay [1], in assay [2], in assay [3], in assay [4], in [5] and in assay [6] was inactive. For the same molecule, the call in [7], in assay [8], in assay [9], in assay [10], in assay [11] and in assay [12] was inactive. Besides, the molecule was called inactive in assay [13], in assay [14], in [15] and in assay [16].

Regarding `O=c1oc(=O)c2cc3c(=O)oc(=O)c3cc12`, the result in assay [1], in [3], in [17], in assay [4], in assay [5] and in [6] was inactive. For the same molecule, the call in assay [8], in [10], in assay [11], in assay [12], in assay [18] and in assay [13] was inactive. In addition, the outcome in [14], in assay [15] and in assay [16] was inactive.

Turning to `CC(=O)O[C@]1(C(C)=O)CC[C@H]2[C@@H]3C[C@H](C)C4=CC(=O)CC[C@]4(C)[C@H]3CC[C@@]21C`, the outcome in [1], in assay [3], in assay [17], in [4], in [5] and in assay [6] was inactive. For the same molecule, the molecule was called inactive in [7], in assay [8], in [20], in assay [9], in [11] and in [12]. Moreover, the result in [18], in assay [13] and in assay [16] was inactive. The AC50 in assay [19] was 9.49 µM (active); in [10], 67.1 µM (active); in assay [15], 49.9 µM (active).

For `Cc1ccc(O)c(C(C)(C)C)c1`, the outcome in assay [1], in assay [3], in assay [4], in assay [5], in assay [6] and in assay [7] was inactive. Further, the molecule was called inactive in assay [10], in assay [11], in [12], in assay [18] and in [14]. Besides, the AC50 was 148 µM (active) in assay [17]; 173 µM (active) in assay [8]; 100 µM (active) in assay [9]; 156 µM (active) in assay [13]; 146 µM (active) in assay [15].

`COc1nc(C)nc(N)n1`: the outcome in [1], in [3], in [17], in [19], in assay [4] and in [5] was inactive. For the same molecule, the molecule was called inactive in assay [6], in assay [7], in assay [8], in assay [9], in [10] and in [11]. Besides, the molecule was classed as inactive in [12], in assay [18], in [13], in assay [14] and in assay [15].

Consider `COC(C(=O)O)c1ccccc1` (stereo not drawn), for which the result in assay [1], in [3], in assay [17], in assay [4], in assay [5] and in assay [6] was inactive. The molecule was called inactive in assay [7], in assay [20], in [10], in assay [11], in assay [12] and in assay [18]. The molecule was classed as inactive in [13], in [14], in assay [15] and in [16].
